Compounds with a hit are over-represented: about 9.3% of the library has one in this group of screens.
Sm TGR block – blocks Schistosoma mansoni thioredoxin glutathione reductase. Q962Y6. purified TGR, DTNB reduction, TNB absorbance 405 nm. Potency, µM (doses to about 114 µM), for the others: at the top dose activity change, negative = inhibition, actives largely listed as inhibitors. 360,000 compounds, 3% hits; also: potency is read from the fitted curve at half-maximal effect; nearly all actives have a fitted effect of over 60% in size
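Kinetic colorimetric format: TGR-catalysed, NADPH-driven DTNB reduction monitored via TNB absorbance. Enzyme dispensed at 20 nM; compound exposure 15 min at room temperature before reaction start.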
FMDV antiviral – antivirals against foot and mouth disease virus | 410,000 compounds, 1.2% hits | FMDV antiviral cell-based qHTS | Potency, µM (series often up to 57.9 µM), for inactives: at the highest dose activity change, negative = inhibition, actives largely listed as inhibitors | AID 1159524; calls by dose curve; tested in HEK293T cells; also: read-out not given here; potency is read from the fitted curve at half-maximal effect; nearly all actives have a fitted effect of over 45% in size
HCMV inh – human cytomegalovirus inhibition. activity change, negative = inhibition, % at 57.5 µM. AID 1259415. HFF cells, HCMV-luciferase reporter, 72 h; active compounds read low. 410,000 compounds, 4.5% hits; in the data active = activity change below about -60%; inconclusive = no clear call, values can overlap the other calls; inactive = above about -39%
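Luciferase read-out from HCMV-luciferase-infected HFFs (MOI 1 PFU/cell) 72 h post infection at 37C; compounds added after 16 h cell attachment; activity normalized between buffer-only basal and Salinomycin (10uM) inhibitor controls.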
Vaccinia mCherry – vaccinia inhibition (mCherry reporter) | Vaccinia virus mCherry reporter infection, fluorescence | AID 720579 | 310,000 compounds, 0.63% hits | Potency, µM (top dose mostly 36.5 µM), for the others: top-dose activity change, negative = inhibition, usual class: inhibitors; calls by dose curve; tested in A549 cells; also: potency is read from the fitted curve at half-maximal effect; nearly all actives have a fitted effect of over 35% in size
Vaccinia Venus – vaccinia inhibition (Venus reporter); Vaccinia virus Venus reporter expression, fluorescence; Potency, µM (series often up to 36.5 µM), for the others: at the top dose activity change, negative = inhibition, actives largely listed as inhibitors; 330,000 compounds, 0.46% hits; AID 720580; calls by dose curve; tested in A549 cells; also: potency is read from the fitted curve at half-maximal effect; nearly all actives have a fitted effect of over 30% in size
HCV inh – blocks hepatitis C virus; 340,000 compounds, 3.4% hits; Huh7.5.1 HCVcc-Cre infection, luciferase reporter, 44 h; Potency, µM (highest dose often 41.8 µM), for inactives: at the top dose activity change, negative = inhibition, usual class: inhibitors; also: potency is read from the fitted curve at half-maximal effect
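Whole-lifecycle infectious HCVcc-Cre system; cells 1,000/well, compound then virus (~0.5 moi) added 4 h after plating, 44 h culture. Luciferase read 15 sec following 15 min substrate incubation, room temp.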
The depositor's hits bear a star; i = inactive; u = inconclusive; x = not tested or not shown; [ ] = another dose, or the depositor's remark. Unless noted, calls follow the shape of the dose curve; as a rule, active = well fitted curve in the direction sought with a large enough effect; inconclusive = small, poorly fitted or top-dose-only effect, or another doubt; inactive = no such curve, though single readings can be large; an effect the other way counts as inactive or inconclusive. % is scaled to controls: 0 for no effect and ±100 for the full control effect.

SMILES	Sm TGR block	FMDV antiviral	HCMV inh	Vaccinia mCherry	Vaccinia Venus	HCV inh
COc1ccccc1NC(=O)c1oc2ccccc2c1NC(=O)Cc1cccs1	-0.9%	u	18.4	u	u	x
C[n+]1ccc(/C=C/c2ccc3ccccc3c2)cc1	x	-2.1%	x	u	u	x
COc1ccc(OC)c(/C=N/NC(=O)CNC(=O)c2ccc(S(=O)(=O)N3CCOCC3)cc2)c1	4.8%	-7.6%	u	-21.3%	-10.4%	26.5%
O=C(Nc1ccc(S(=O)(=O)N2CCN(Cc3ccccc3)CC2)cc1)c1cnccn1	u	u	-85.9*	x	x	6.31µM*
COc1cc2c(c(OC)c1OC)-c1ccc(OC)c(=O)cc1C(NC(=O)c1ccccc1)CC2 (stereo unspecified)	x	1.1%	-74.5*	u	u	12.8%
CCCCn1c(N)c(N(CC(C)C)C(=O)c2oc3ccc(OC)cc3c2C)c(=O)[nH]c1=O	1.9%	6.3%	-23.3	-2.5%	-11.4%	-4.2%
COc1ccc2c(c1)Cc1sc(NC(=O)c3cccc(Cl)c3)nc1-2	-8.7%	u	-27.0	u	u	x
Cc1nc2sc(C(c3cccs3)N3CCOCC3)c(O)n2n1 (stereo unspecified)	5.5%	0.2%	15.4	-12.3%	5.8%	13.0%
CCc1noc(C)c1C(=O)Nc1nc(-c2ccc(Cl)cc2Cl)cs1	-9.1%	u	-37.0	u	-28.8%	10µM*
CSc1nccc(NC(=O)c2cccc(Br)c2)n1	0.0%	u	-31.8	i	-18.7%	10µM*
CCCCCC(=O)NNC(=S)NC(=O)c1ccccc1[N+](=O)[O-]	0.3%	-22.3%	105.2	-19.7%	-6.0%	1.8%
c1ccc(CC2CCN(C3=Nc4cccc5cccc3c45)CC2)cc1	-9.3%	u	x	-13.1%	-28.1%	11.2µM*
CCC(C)NS(=O)(=O)c1ccc(S(=O)(=O)Nc2cc3c(cc2C(C)=O)OCO3)cc1 (stereo unspecified)	-13.3%	-1.8%	-25.6	-28.6%	-9.1%	14.1µM*
COCCNC(=O)C(C)N(c1ccc(OC)cc1)S(C)(=O)=O (stereo unspecified)	-5.0%	-11.2%	-16.6	x	x	2.7%
Clc1c(-c2nnc3n2CCC3)sc2ccccc12	-12.9%	48.7%	-18.9	x	-15.4%	u
COc1ccccc1C(=O)Nc1ccc(Cc2ccncc2)cc1	-31.1%	-17.2%	-2.7	-6.5%	-13.0%	u
Cc1cccc(C(=O)NC(=S)NNC(=O)c2ccccc2Cl)c1	-5.3%	-12.5%	-66.9*	-16.5%	-1.3%	u
C=C1CCN(C(C)C(=O)O)S(=O)(=O)c2ccccc21 (stereo unspecified)	u	62.9%	26.7	-11.1%	-4.9%	1.41µM*
COc1ccc(C(NC(=O)/C=C/c2ccco2)c2ccc(OC)cc2)cc1	10µM*	17.8%	-3.5	i	-7.3%	-8.1%
NS(=O)(=O)c1ccc(N/N=C/c2cn(-c3ccccc3)nc2-c2cccs2)c([N+](=O)[O-])c1	4.0%	u	-113.0*	-12.7%	-18.1%	11.2µM*
CN(c1ccccc1C(=O)NCc1ccco1)S(C)(=O)=O	39.8µM*	8.6%	8.7	x	x	-3.1%
COc1ccc(CN2CCNC(=O)C2CC(=O)NCCCn2cccn2)cc1C (stereo unspecified)	-12.3%	-17.6%	-1.6	i	-7.0%	10.5%
COc1ccc(S(=O)(=O)Cc2ccc(C(=O)NCc3ccccn3)o2)cc1	35.5µM*	-13.1%	10.4	x	x	-5.1%
CCOC(=O)c1sc(NC(=O)c2ccc(S(=O)(=O)N(C)C)cc2)cc1C	-11.6%	u	-87.0*	x	x	11.2µM*
Cc1cc(SCC(=O)N/N=C/c2ccc(O)cc2O)nc2ccccc12	15.7%	-24.6%	3.5	1.12µM*	u	u
SMILES	Sm TGR block	FMDV antiviral	HCMV inh	Vaccinia mCherry	Vaccinia Venus	HCV inh
CC(C)(C)NC(=O)N1CCN(c2nc3ccc(Cl)cc3s2)CC1	2.6%	-6.3%	x	-8.6%	-12.6%	12.6µM*
CCOC(=O)c1ccc(N2C(=O)c3n[nH]c(C)c3C2c2cccc(Br)c2)cc1 (stereo unspecified)	-9.6%	-28.6%	-32.5	-4.0%[7.34 µM]	-2.7%[7.34 µM]	x
Cc1ccc(NCC(=O)c2ccccc2)cc1Cl	-6.6%	42.0%	-9.8	x	x	-3.5%
Cc1ccc2nc(N(Cc3cccnc3)C(=O)CCc3ccccc3)sc2c1	11.3%	12.4%	52.4	-0.9%	-15.2%	x
CCc1ccccc1NC(=O)CSc1nc2n[nH]c(C)c2c(=N)n1-c1ccc(OC)cc1	0.9%	u	16.1	x	u	11.2µM*
C=CCN(C(=O)c1csnn1)C(C(=O)NCc1ccc(F)cc1)c1cccs1 (stereo unspecified)	-13.6%	-1.9%	6.3	18.9%	-0.9%	-0.5%
COC(=O)c1cc(NC(=O)Cc2ccc(OC)c(OC)c2)cc(C(=O)OC)c1	3.5%	-2.8%	48.8	2.1%	-0.9%	-22.5%
C=CCN1C(=O)S/C(=C/c2ccc(Sc3nc4ccccc4[nH]3)o2)C1=O	-1.0%	28.2µM*	-92.3*	u	-22.7%	u
Cc1c(NC2=NC(C)(C)Cc3ccccc32)c(=O)n(-c2ccccc2)n1C	-8.8%	-3.9%	-19.3	x	-20.4%	-1.1%
O=C(/C=C/c1ccco1)N(Cc1cccc(F)c1)C1CCS(=O)(=O)C1 (stereo unspecified)	10µM*	-8.3%	-20.2	x	x	9.9%
CC(C)(C)c1ccc(C(=O)N2CCN(C(=O)C3CCCCC3)CC2)cc1	6.7%	u	-76.7*	u	-23.5%	-5.5%
Cc1nn(-c2ccc(F)cc2)c(Cl)c1/C=C/C(=O)OCC(=O)Nc1c(F)c(F)c(F)c(F)c1F	0.5%	-16.7%	-71.2*	0.0%	-1.3%	u
COc1cc(C2C=C(C(=O)O)Nc3ncnn32)ccc1O (stereo unspecified)	1.7%	-16.3%	-13.9	-2.0%	0.5%	x
COc1cc(/C=C(\C#N)c2nc3ccccc3[nH]2)ccc1OC(=O)c1ccco1	0.4%	-9.2%	88.0	-12.0%	35.1%	u
Nc1c(N2CCCC2)c2ccccc2oc1=O	7.4%	-5.1%	-21.5	-8.3%	3.3%	-10.7%
COc1ccc(C=O)cc1COc1ccccc1F	-1.2%	u	-34.4	-2.8%	-19.8%	8.9%
O=C(C1CCN(Cc2nc(-c3ccc(Cl)cc3)no2)CC1)N1CCOCC1	-7.1%	u	-8.1	x	x	-11.9%
O=C(c1ccc2c(c1)N(Cc1ccc(F)cc1Cl)C(=O)c1ccccc1S2)N1CCC2(CC1)OCCO2	1.5%	-3.9%	-68.2*	-3.2%	-3.0%	x
NC(=O)c1c(NC(=O)Cn2cnc([N+](=O)[O-])n2)sc2c1CCCC2	-18.8%	-10.5%	-26.3	x	x	2.0%
Cc1ccc(NC(=O)c2sc(Cl)nc2C)c(C)c1	-7.4%	23.3%	6.5	11.2µM*	u	-1.4%
Nc1ccc(Sc2nnnn2-c2ccccc2)c(Cl)c1	-3.6%	4.1%	u	i	-5.5%	-3.1%
COc1ccc(N(Cc2cc(=O)[nH]c3ccccc23)C(=O)c2ccco2)cc1	31.6µM*	37.6%	30.0	x	x	5.7%

Screens deposited in PubChem by National Center for Advancing Translational Sciences (NCATS).
